Among the data in PubChem BioAssay AID618 (Sanford-Burnham Center for Chemical Genomics, 2007) are outcome values, retold here.

The whole screen tested about 87,000 compounds, of which about 540 (0.62%) were called active. The sample holds actives, similar compounds and a random draw of the others, so the mix is not that of the screen. How the calls were made is not given here. Results with a measured potency or affinity are listed apart.

A short description of the experiment: inhibitors of MT1-MMP promoter transcription, cell-based, luciferase reporter, luminescence (AID 618).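 Further: actives suppress MT1-MMP promoter-driven transcription so potencies describe inhibitors.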 Conditions: MT1-MMP promoter luciferase reporter cells. On the technique in general: In a reporter assay the amount or activity of a reporter protein is the signal.
Regarding `Cc1ccc(-c2nc3cc(NC(=O)C(C)C)ccc3o2)cc1C`, the outcome was inactive. For `CCCCc1ccc(Nc2nc(CCC)cc(=O)[nH]2)cc1` the value was “inactive”. For the compound `O=C(CN1CCOCC1)Nc1c2c(nc3ccccc13)N(Cc1ccccc1)CC2`, the compound was classed as inactive. For the compound `CCN(CCNC(=O)C1CCN(c2nnc(-n3cccc3)s2)CC1)c1ccccc1`, the outcome was inactive. For `COCCn1c(C)cc(C(=O)CSc2nnc(C)s2)c1C` the value was “active”; for `C[C@@H](NC(=O)c1coc(=O)c(Br)c1)c1ccccc1`, “inactive”; for `Cn1nnnc1Sc1ncnc2scc(-c3ccc(F)cc3)c12`, “inactive”. Consider `NC(=O)c1ccccc1-c1nc(-c2ccccc2)no1`, for which the outcome was inactive. For `Cc1ccc(C(=O)CC(=O)c2cc(Cl)ccc2O)cc1` the value was “inactive”. For `Cc1cc(N)n2nc(C)c(-c3ccccc3)c2n1` the value was “inactive”. For `CCN(C(=O)CN1CCN(c2ccccc2OC)CC1)c1c(N)n(Cc2ccccc2)c(=O)[nH]c1=O` the value was “inactive”. On to `O=c1[nH]c(=O)n([C@H]2C[C@H](O)[C@@H](CO)O2)cc1F`, for which the compound was classed as active. For `O=C(CSc1ncnc2ccccc12)N1CCN(c2ccccc2)CC1` the value was “inactive”.

With `Nc1nonc1C(=Nc1ccccc1)NO`, the result was inactive. Turning to `CCOc1ccc(C2c3c(oc4ccccc4c3=O)C(=O)N2CCCN2CCOCC2)cc1OCC` (stereo unspecified), the call was inactive.

As for `c1ccc(-c2noc(-c3ccc4c(c3)OCO4)n2)nc1`, the result was active. With `O=C(O)CCn1c(=S)oc2ccccc21`, the result was inactive. For `COCCOC(=O)c1[nH]c2c(c1C)C(=O)CC(c1cc(OC)ccc1OC)C2` (stereo unspecified) the value was “inactive”; for `Clc1ccc(-c2nnc(SCc3ccon3)o2)c(Cl)c1`, “active”; for `COc1ccc(C2C(C(C)=O)=C(O)C(=O)N2CCO)c(OC)c1` (stereo unspecified), “inactive”. Consider `O=C(NCCc1ccc(Cl)cc1)c1nnc(Cc2ccc(Cl)cc2)o1`, for which the result was inactive. For `Cc1ccc(C)c2[nH]c(=O)c(CCNC(=O)C(C)(C)C)cc12` the value was “inactive”. As to `CCOC(=O)C1CCN(Cc2ccc(F)cc2F)CC1`, the call was inactive. For `Cc1onc(-c2c(F)cccc2Cl)c1C(=O)NCCCN1CCOCC1` the value was “inactive”.

Regarding `O=C(COc1ccc(S(=O)(=O)NC2CCCCC2)cc1)NCC1CCCO1` (stereo unspecified), the call was inactive. For the compound `CC(C)c1nnc(NC(=O)c2sc3ccccc3c2Cl)s1`, the call was inactive. Take `CCCCS(=O)(=O)Nc1ccc(C(=O)NCC2CCCO2)cc1` (stereo unspecified): the outcome was inactive. For `COc1ccccc1N(CC(=O)NC1CCCC1)C(=O)CCC(=O)Nc1cc(C)on1` the value was “inactive”; for `COc1cccc2cc(C(C)=O)c(=O)oc12`, “inactive”. `Cc1cccc(CSC2=NCCN2C(=O)c2ccco2)c1`: the outcome was inactive. In the case of `NC(=O)C1CCN(C(=O)c2cc3ccccn3n2)CC1`, the result was inactive. For `Cc1cc(C(=O)Nc2ccccc2)oc1C`, the outcome was inactive. For `CC(C)CNC(=O)CSc1ccc(Cl)cc1` the value was “inactive”; for `COc1cccc(OCCSc2nnc3sc4ccccc4n23)c1`, “inactive”; for `COc1ccccc1OCCSc1nnnn1-c1ccc(C)cc1`, “inactive”. Turning to `Cc1nn(Cc2nc(-c3cccs3)no2)c(C)c1Br`, the outcome was inactive. In the case of `O=C(CC(=O)Nc1ccccn1)Nc1ccccn1`, the compound was called inactive. For `Cc1occc1-c1nc(-c2ccccn2)no1` the value was “inactive”; for `CCOC(=O)c1c(C)oc2cc3c(C(=O)OCC)c(C)oc3cc12`, “inactive”; for `O=C(Nc1ccc(Cc2ccncc2)cc1)c1ccc(S(=O)(=O)N2CCOCC2)cc1`, “inactive”. For `CCCOC(=O)c1[nH]c2c(c1C)C(=O)CC(c1ccc(OC)c(OC)c1)C2` (stereo unspecified) the value was “inactive”; for `Cc1ccc(-c2nn3c(C)nnc3s2)cc1NC(=O)C(C)C`, “inactive”; for `O=C1CCCC/C1=C/Nc1ccc2c(c1)OCO2`, “inactive”.

Turning to `COC(=O)[C@@H]1C[C@H]2CC[C@H](O)C[C@H]2N1Cc1ccc(-c2ccccc2)cc1`, the outcome was active.

For `CC(C)c1ccc2oc(-c3ccc(NC(=O)c4ncn[nH]4)cc3)nc2c1`, the outcome was inactive.

As to `CCOC(=O)C1=NN(c2ccc(Cl)cc2)C(c2ccccc2)CC1=O` (stereo unspecified), the call was inactive. Turning to `Cc1c(NC(=O)c2ccc(=O)oc2)c(=O)n(-c2ccccc2)n1C`, the compound was classed as inactive. For `O=S(=O)(c1ccc(N2CCC(c3ccc(Cl)cc3)=N2)cc1)N(CCO)CCO` the value was “inactive”. For the compound `Cc1cccc(C2N(c3ccc(F)cc3)C(=O)C3CCCN32)c1` (stereo unspecified), the call was inactive. For `O=C(Nc1ccccc1C(=O)OCn1nnc2ccccc2c1=O)c1ccco1` the value was “inactive”; for `Cc1ccc(NC(=O)N2CCOCC2)c(C)c1`, “inactive”; for `COc1cc(SC)ccc1C(=O)Nc1ccccc1`, “inactive”.

Take `Clc1ccc(NC2=NCCCCC2)cc1`: the compound was classed as inactive. Take `COc1ccc(C(=O)Nc2cccc(C)c2)cc1`: the result was inactive. For `O=C(NC1=NCCS1)C1COc2ccccc2O1` (stereo unspecified) the value was “active”; for `CCOC(=O)CCSc1nc(C)c2cc(C)c(C)cc2n1`, “inactive”. As to `COc1ccc(-c2noc(CCC(=O)Nc3nc4ccccc4s3)n2)cc1`, the compound was classed as inactive. For `COc1cccc(C(=O)Nc2ccccc2)c1` the value was “inactive”; for `O=C1c2ccccc2S(=O)(=O)N1Cc1cc(=O)n2ccsc2n1`, “inactive”. Regarding `Cn1c(=N)n(CC(=O)O)c2ccccc21`, the compound was called inactive.

Turning to `Cc1nc2cc(C(=O)O)ccc2n1C1CCCCC1`, the call was inactive. On to `COc1ccc(-c2nnc3n2N=C(c2ccccc2)CS3)cc1OC`, for which the compound was classed as inactive. For `Cc1ncc(S(=O)(=O)c2ccccc2)c(-c2ccc(Cl)cc2Cl)n1` the value was “inactive”. As to `O=C(Nc1cccc(Cl)c1N1CCCC1)c1ccc(Br)o1`, the call was inactive. On to `Cc1cc(OC(=O)c2ccco2)c2c(C)cc(=O)oc2c1`, for which the outcome was inactive.

On to `O=C(NCc1ccccc1)c1ccc(Oc2ccc(C(=O)NCc3ccccc3)cc2)cc1`, for which the call was inactive. As for `Cc1cc(C(=O)NCCCN2CCN(C3CCCCC3)CC2)n(-c2ccccc2)n1`, the compound was called inactive. As for `CCC(C)n1c(SC(C)C#N)nc2ccccc2c1=O` (stereo unspecified), the compound was called inactive. For `Cc1ccc(NC(=O)CSc2nnc(Cn3cnc4ccccc43)o2)c(C)c1` the value was “inactive”; for `Cc1ccc(Nc2cc(C)nn2-c2nc(C)cc(=O)[nH]2)cc1`, “active”; for `CCc1ccc2[nH]c(=O)c(C(c3nnnn3Cc3ccccc3)N3CCOCC3)cc2c1` (stereo unspecified), “inactive”.

Consider `O=c1/c(=C\c2cccn2-c2ccccc2)sc2nc3ccccc3n12`, for which the compound was called inactive. On to `COc1ccccc1C(=O)Nc1nc(-c2cccs2)c(NC(C)=O)s1`, for which the compound was called inactive. For `O=C(NC1CCN(Cc2ccccc2)CC1)C1CCN(S(=O)(=O)c2cccc3cccnc23)CC1` the value was “inactive”; for `COc1cccc(C(=O)Nc2ccc(NC(C)=O)cn2)c1`, “inactive”. As to `Cc1ccc(-c2cc(=O)[nH][nH]2)c(C)c1`, the outcome was inactive. `CCOC(=O)c1[nH]c(C)c(C(=O)NCCCOC(C)C)c1C`: the call was inactive. In the case of `Cc1cc(C)nc(N2CCCC(C(=O)Nc3ccc4c(c3)OCCO4)C2)n1` (stereo unspecified), the compound was classed as inactive.

Turning to `CCN(CC)c1ccc2cc(C(=O)Nc3ccccn3)c(=O)oc2c1`, the compound was called inactive. As for `O=C(NC1CC1)c1cc2c(s1)-c1ccccc1OC2`, the outcome was inactive. For `Cn1ccnc1SCc1cn2ccccc2n1` the value was “inactive”; for `CCN(CCCNC(=O)CN1C(=O)COc2ccccc21)c1ccccc1`, “inactive”; for `CN1CCC(NC(=O)c2cccs2)CC1`, “inactive”. Consider `O=C(Nc1ccc(S(=O)(=O)N2CCOCC2)cc1)c1cccs1`, for which the compound was called inactive.

Turning to `c1ccc(-c2noc(CSc3nnc(Cc4cccs4)n3-c3ccccc3)n2)cc1`, the result was inactive. For `COc1ccc(-c2cc3nc(C)cc(NCCO)n3n2)cc1` the value was “inactive”; for `CCCOc1ccc(C(CC(=O)O)NC(=O)C23CC4CC(CC(C4)C2)C3)cc1` (stereo unspecified), “inactive”. `O=C(Oc1ccc2ccccc2c1)c1ccco1`: the outcome was inactive.

With `COc1cc(C)c(-c2cc(C(=O)O)c(C)o2)cc1C(C)C`, the compound was classed as inactive. For `O=C(c1cc(-c2ccccc2)on1)N1CCCC1`, the compound was called inactive.

For `COc1cc(NC(=O)CSc2ncnc3c2cnn3Cc2ccccc2)cc(OC)c1`, the compound was called inactive. For `O=C(Nc1ccc(NC(=O)c2ccco2)nc1)c1cccnc1` the value was “inactive”; for `COc1ccc2nc(NC(=O)c3ccoc3C)sc2c1`, “inactive”; for `CCOc1ccc(-c2nnc(NC3=NCCCCC3)o2)cc1`, “inactive”.

As for `COc1ccc(OC)c(C(C)NC=O)c1` (stereo unspecified), the compound was classed as inactive. For `CCOc1ccc(NC(=O)CCCc2cc(-c3ccc(OCC)cc3)on2)cc1` the value was “inactive”.

On to `Cc1ccc2oc(Nc3nc(C)cc(C)n3)nc2c1`, for which the compound was called inactive. As for `COC(=O)CSc1nnc(-c2ccncc2)o1`, the compound was classed as inactive.

As to `CC(=O)Nc1ccc(S(=O)(=O)N2CCC(c3nc4ccc(C)cc4[nH]3)CC2)cc1`, the result was inactive. As for `COc1cccc(-c2nc3ccc(O)cc3c(=O)o2)c1`, the call was inactive. For `COc1ccc(C(=O)Nc2c(F)c(F)c(F)c(F)c2F)c(OC)c1` the value was “inactive”. In the case of `Cc1ccc(N/C=C/C(=O)c2ccc(C)cc2)cc1`, the outcome was inactive. For `CCC(C)NC(=O)Nc1ccc2c(c1)N(C)C(=O)c1ccccc1S2` (stereo unspecified) the value was “inactive”; for `COc1ccc(-c2ccc(-c3noc(-c4ccc(OC)c(OC)c4)n3)c(OC)n2)cc1`, “inactive”; for `CCN(CC)C(=O)CSc1nnc(-c2ccccn2)n1-c1ccc(C)c(C)c1`, “inactive”. For `CCc1nnc(NC(=O)CN2C(=O)c3ccccc3S2(=O)=O)s1` the value was “inactive”; for `Fc1ccc2[nH]c3c(N4CCN(c5ccccc5)CC4)ncnc3c2c1`, “inactive”; for `c1c2c(cc3sc(N4CCOCC4)nc13)OCCO2`, “active”. On to `O=C1c2ccccc2-c2nccnc21`, for which the compound was classed as inactive. Take `CCOc1ccc(-c2nc(-c3ccccc3)no2)cc1OCC`: the compound was classed as inactive.

On to `CN1CCN(C2=C(Cl)C(=O)C(c3cnc(N4CCCCC4)s3)=C(Cl)C2=O)CC1`, for which the compound was classed as inactive. For `CCOc1c(S(=O)(=O)N2CCCC2)ccc(Cl)c1Cl` the value was “inactive”; for `C=CCn1c(COc2cccc3ccc(C)nc23)nnc1SCC(=O)O`, “inactive”. For `c1coc(CN2CN=C(Nc3nc4ccccc4s3)NC2)c1` the value was “inactive”; for `COc1ccc2c(c1)CC/C(=C\Nc1ccc3c(c1)OCO3)C2=O`, “inactive”. As to `CC1CCN(C(=O)COc2ccccc2F)CC1`, the result was inactive. For `Cc1ccc(C(=O)/C=C/Nc2ccccc2C(N)=O)cc1` the value was “inactive”; for `CCN(CC)c1ccc2cc(C(=O)Nc3ccc(-n4cnnn4)c(OC)c3)c(=O)oc2c1`, “inactive”; for `COc1ccc(-c2noc(-c3cccc(Cl)c3)n2)cc1OC`, “inactive”.

With `COC(=O)C(C)Sc1ncnc2c1nnn2-c1ccc(F)cc1` (stereo unspecified), the call was inactive. As for `OCCN1CCN(Cc2cc(Cl)c3cccnc3c2O)CC1`, the call was inactive.
